Data on 21 compounds can be found in PubChem BioAssay (NCI).

Compounds without any hit were thinned out: in the full panel of roughly 79,000, 15% have a hit. Values without a mark were called inactive. Activity calls are given as the source filed them. Rule as the data show it: active = growth inhibition above about 70%; inactive = the rest.

Assay [1] is described as follows: NCI Yeast Anticancer Drug Screen. Data for the rad50 strain (AID 155).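 Also: 0% = growth of vehicle-only cultures of the same strain.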 Particulars: S. cerevisiae rad50 strain growth inhibition; at 50.0 µM; hits give high values. Summed up: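 Genetically altered yeast (DNA repair pathway); compound treatment; growth inhibition vs vehicle ctrl.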
Assay [2] can be described thus: NCI Yeast Anticancer Drug Screen. Data for the mec2-1 strain (AID 157). Particulars: S. cerevisiae mec2-1 strain, at 50.0 µM, hits give high values. Summed up:
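Cells of the genetically defined mec2-1 yeast strain are incubated with test compound. Inhibition of growth is calculated against vehicle-treated controls.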

Assay [3] in a line: NCI Yeast Anticancer Drug Screen. Data for the sgs1 mgt1 strain (AID 161).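 Also: 0% = growth of cultures given vehicle only.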 The settings on record: S. cerevisiae sgs1 mgt1 strain, at 50.0 µM, hits give high values. Summed up:
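Genetically altered yeast, compound exposure, growth inhibition relative to vehicle.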

A short description of assay [4]: NCI Yeast Anticancer Drug Screen. Data for the cln2 rad14 strain (AID 165).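 Also: 0% = growth equal to vehicle treated cultures.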 Particulars: S. cerevisiae cln2 rad14 strain, at 50.0 µM, hits give high values. The method in brief: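 The screen exposed genetically defined yeast (cln2 rad14) to test compounds and scored growth inhibition relative to vehicle-treated controls.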
Assay [5] can be described thus: NCI Yeast Anticancer Drug Screen. Data for the bub3 strain (AID 167). Particulars: S. cerevisiae bub3 mutant strain, at 50.0 µM, hits give high values. The method in brief: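 Yeast carrying a defined mutation is treated with each compound, and growth is compared with that of vehicle-exposed cells to give inhibition.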
The nature of assay [6]: NCI Yeast Anticancer Drug Screen. Data for the mlh1 rad18 strain (AID 175). Particulars: S. cerevisiae mlh1 rad18 strain growth inhibition; at 50.0 µM; hits give high values. The method in brief:
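Compound-treated yeast growth, normalised to vehicle controls. Strain bears defined DNA repair mutations.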

As to `CCOC(=O)c1cc(Cl)nc(Cl)c1`, the growth inhibition in assay [1] is 6.95%; in assay [2], -16.6%; in assay [3], -1.8%; in assay [4], -3.15%; in assay [5], 4.5%; in assay [6], -10.4%.
In the case of `[Cu+2].[O-]C1c2c(ccc3ccccc23)-c2ccccc2C1N=Nc1ccccc1.[O-]c1c(N=Nc2ccccc2)c2ccccc2c2ccc3ccccc3c12` (stereo unspecified), the growth inhibition in assay [1] was -19.1%; in assay [2], -20.7%; in assay [3] it was -7.8%; in assay [4] it was -20.4%; in assay [5] it was -10.9%; in assay [6], -20.2%.
On to `O=S(CCCl)c1ccccc1` (stereo unspecified), for which the growth inhibition in assay [1] is -8.3%; in assay [2], -13.2%; in assay [3] it was 3.35%; in assay [4] it was 10.4%; in assay [5], -7.05%; in assay [6], 4.9%.
With `C=C1C(=O)OC2CCC3OC(C)(C)OC3C12` (stereo unspecified), the growth inhibition in assay [1] is 6.2%; in assay [2], 17.5%; in assay [3], 15.4%; in assay [4], -16.9%; in assay [5], 31.9%; in assay [6], 10.6%.
As for `CSC1(C)C(=O)Nc2cc([N+](=O)[O-])ccc21` (stereo unspecified), the growth inhibition in assay [1] was 1.7%; in assay [2], -11.1%; in assay [3], 0.6%; in assay [4], -14.2%; in assay [5], -32.5%; in assay [6] it was -5.55%.
For the compound `COc1ccc(CCNC(=O)Cc2cc(OCc3ccccc3)c(OC)cc2[N+](=O)[O-])cc1OC`, the growth inhibition in assay [1] was 36.1%; in assay [2] it was 8.4%; in assay [3] it was 25.5%; in assay [4], 0.8%; in assay [5], -4.2%; in assay [6], 6.9%.
Turning to `O=C1c2ccccc2C(=O)C1(O)c1c[nH]c2ccccc12`, the growth inhibition in assay [1] is -1.55%; in assay [2] it was 12.1%; in assay [3], 4.25%; in assay [4], 6.85%; in assay [5], -18%; in assay [6], 23.6%.
Regarding `O=C1NC(Cc2ccc(O)cc2)C(=O)N2CCCC12` (stereo unspecified), the growth inhibition in assay [1] is 1.25%; in assay [2] it was -3%; in assay [3], -34.6%; in assay [4] it was 0.4%; in assay [5] it was -18.2%; in assay [6], -14.2%.
Consider `OCc1c(-c2ccc(Cl)cc2)c(-c2ccc(Cl)cc2)c2n1CCC2`, for which the growth inhibition in assay [1] was -0.65%; in assay [2], -18%; in assay [3], 1.3%; in assay [4], 90.4% (active); in assay [5], -2.35%; in assay [6] it was -6.85%.
`O=C(N/N=C/C1CCCCC1)C(=O)N/N=C/C1CCCCC1`: the growth inhibition in assay [1] was 4.45%; in assay [2] it was 6.65%; in assay [3], 8.55%; in assay [4], -7.45%; in assay [5], 28.2%; in assay [6] it was -58.5%.
Regarding `O=C(NNC(=O)c1ccccc1F)c1ccc2ccccc2c1`, the growth inhibition in assay [1] is -15.3%; in assay [2] it was -13.3%; in assay [3], -8.75%; in assay [4], -2.5%; in assay [5], -2.1%; in assay [6], -6.55%.
`NN1C(=O)Cc2ccc(Cl)cc21`: the growth inhibition in assay [1] was 9.1%; in assay [2] it was -0.7%; in assay [3], -2.9%; in assay [4] it was -33.5%; in assay [5] it was -3.15%; in assay [6] it was 2.1%.
Consider `CCN(CC)c1ccc2c(c1)Oc1ccc(N(C(C)=O)c3ccccc3)cc1C21OC(=O)c2ccccc21` (stereo unspecified), for which the growth inhibition was 25.5% in assay [1]; 13.1% in assay [2]; 29.6% in assay [3]; 31% in assay [4]; 51.4% in assay [5]; 19.2% in assay [6].
Regarding `Nc1cc([N+](=O)[O-])cc(S(=O)(=O)O)c1O`, the growth inhibition in assay [1] is -5.15%; in assay [2], -2.95%; in assay [3], -14.2%; in assay [4] it was -65.8%; in assay [5], 7.45%; in assay [6], -26%.
Take `Cc1ccc(NC(=O)C(C)S)cc1` (stereo unspecified): the growth inhibition in assay [1] is 24.6%; in assay [2], 11.6%; in assay [3], 29.1%; in assay [4], 38.6%; in assay [5], 25.7%; in assay [6], 32.4%.
As for `CCCCCCC1OCC(C)([N+](=O)[O-])CO1` (stereo unspecified), the growth inhibition in assay [1] was 13.9%; in assay [2], -8.8%; in assay [3] it was -1.1%; in assay [4] it was -28.8%; in assay [5] it was -12.6%; in assay [6], 5.65%.
With `Nc1nc2c(c(-c3nc(N)nc4c3CCC4)n1)CCC2`, the growth inhibition was 9.7% in assay [1]; 15.4% in assay [2]; 11.6% in assay [3]; 7% in assay [4]; -1.75% in assay [5]; 10.8% in assay [6].
`CSc1ccc(NC(=O)c2cccc([N+](=O)[O-])c2C(=O)O)cc1`: the growth inhibition was 5.05% in assay [1]; 8.25% in assay [2]; 13.2% in assay [3]; -6.35% in assay [4]; 15.2% in assay [5]; 1.6% in assay [6].
For the compound `CC(NC(=O)OC(C)(C)C)C(=O)NC(Cc1ccccc1)C(=O)NCC(=O)ON=C1CCCC1` (stereo unspecified), the growth inhibition in assay [1] was 37.1%; in assay [2], 4.1%; in assay [3] it was 32.6%; in assay [4] it was 7.3%; in assay [5], 1.9%; in assay [6], 23.6%.
For the compound `CCC1=NC(C(F)(F)F)(C(F)(F)F)N=C(N2CCOCC2)O1`, the growth inhibition in assay [1] was 23.8%; in assay [2], 6.15%; in assay [3] it was 9.2%; in assay [4], 14.4%; in assay [5] it was 22.4%; in assay [6], 2.2%.
For `COC(=O)c1c2c(cc3c1CC1(Cc4ccccc4C1)C3)CCC2`, the growth inhibition was 1.15% in assay [1]; 11.6% in assay [2]; 17% in assay [3]; 0.6% in assay [4]; 2.6% in assay [5]; 18.6% in assay [6].
